The campaign covered roughly 39,000 compounds. About 3,300 (8.5%) were called active. The sample holds actives, similar compounds and a random draw of the others, so the mix is not that of the screen.
These compounds were tested on HepG2 (assay: cytotoxicity call (relative viability < 0.9)). Conditions: 10 µM.
For `COc1ccc(S(=O)(=O)Nc2ccc3c(c2)CC(=O)N([C@H](C)CO)C[C@@H](C)[C@H](CN(C)S(=O)(=O)c2ccc(C)cc2)O3)cc1`, the cytotoxicity call was “inactive”.
`C[C@@H]1CCCCO[C@H](CN(C)C(=O)C2CCCCC2)[C@@H](C)CN([C@H](C)CO)C(=O)c2cc(NC(=O)NC3CCCCC3)ccc2O1` was tested, and the cytotoxicity call was “inactive”.
`C[C@@H]1CN([C@@H](C)CO)C(=O)c2c(c3ccccc3n2C)-c2ccccc2CO[C@H]1CN(C)S(=O)(=O)c1ccc(C(F)(F)F)cc1` was tested, and the cytotoxicity call was “inactive”.
With `CC(C)NC(=O)N(C)C[C@@H]1Oc2ccc(NS(=O)(=O)c3ccc(F)cc3)cc2C(=O)N([C@@H](C)CO)C[C@H]1C` the cytotoxicity call was “inactive”.
`C[C@@H]1CCCCO[C@@H](CN(C)CC2CCCCC2)[C@H](C)CN([C@@H](C)CO)C(=O)c2cc(NS(=O)(=O)c3ccc(F)cc3)ccc2O1` was tested, and the cytotoxicity call was “active”.
`C[C@H]1CN([C@@H](C)CO)C(=O)c2cccc(NC(=O)Nc3ccc(F)cc3)c2O[C@H]1CN(C)Cc1ccc(C(=O)Nc2ccccc2N)cc1` was tested, and the cytotoxicity call was “active”.
In the case of `C[C@@H]1CN([C@@H](C)CO)C(=O)c2cc(NC(=O)c3ccncc3)ccc2O[C@@H](C)CCCCO[C@H]1CN(C)S(C)(=O)=O`, the cytotoxicity call was “inactive”.
In the case of `COc1cccc(S(=O)(=O)N(C)C[C@H]2OCc3cnnn3CCCC(=O)N([C@H](C)CO)C[C@@H]2C)c1`, the cytotoxicity call was “inactive”.
`C[C@@H]1CN([C@@H](C)CO)C(=O)c2cccc(NC(=O)Nc3ccc4c(c3)OCO4)c2O[C@H]1CN(C)Cc1ccc(C(F)(F)F)cc1` was tested, and the cytotoxicity call was “active”.
In the case of `C[C@@H]1CN([C@H](C)CO)C(=O)c2cccc(NS(=O)(=O)c3cccs3)c2O[C@@H]1CN(C)Cc1ccc(-c2ccccc2)cc1`, the cytotoxicity call was “inactive”.
`C[C@H]1CCCCO[C@@H](CN(C)C(=O)Nc2ccc(F)cc2)[C@@H](C)CN([C@@H](C)CO)C(=O)c2cc(NC(=O)Nc3ccccc3)ccc2O1` was tested, and the cytotoxicity call was “inactive”.
For `COc1ccc(NC(=O)N(C)C[C@@H]2OCCCC[C@@H](C)Oc3ccc(NC(=O)Nc4cccc5ccccc45)cc3C(=O)N([C@@H](C)CO)C[C@@H]2C)cc1`, the cytotoxicity call was “inactive”.
In the case of `C[C@H]1CN([C@@H](C)CO)C(=O)Cc2cc(NC(=O)Nc3ccc4c(c3)OCO4)ccc2O[C@@H]1CN(C)S(C)(=O)=O`, the cytotoxicity call was “inactive”.
In the case of `c1ccc(-c2nc3ccccc3o2)cc1`, the cytotoxicity call was “inactive”.
In the case of `C[C@@H]1CN([C@H](C)CO)C(=O)Cc2cc(NS(=O)(=O)c3ccccc3)ccc2O[C@H]1CN(C)Cc1ccc(Oc2ccccc2)cc1`, the cytotoxicity call was “active”.
With `Cc1n[nH]c(C)c1S(=O)(=O)N1CCCC1` the cytotoxicity call was “inactive”.
With `C[C@H](CO)N1C[C@H](C)[C@H](CN(C)S(=O)(=O)c2ccc(Cl)cc2)Oc2ccc(NC(=O)Nc3cccc4ccccc34)cc2CC1=O` the cytotoxicity call was “active”.
With `C=CCC[C@@H](Cc1ccc(F)cc1)C(=O)OC[C@H]1CCCN1C(=O)[C@H](CC=C)CC(=O)N(CCO)Cc1ccccc1` the cytotoxicity call was “inactive”.
With `C[C@H](CO)N1C[C@H](C)[C@H](CN(C)CC2CCCCC2)OCCCC[C@H](C)Oc2ccc(NC(=O)NC3CCCCC3)cc2C1=O` the cytotoxicity call was “inactive”.
With `Cc1ccc(S(=O)(=O)N(C)C[C@H]2OCCCC[C@H](C)Oc3ccc(NC(=O)Nc4cccc5ccccc45)cc3C(=O)N([C@H](C)CO)C[C@@H]2C)cc1` the cytotoxicity call was “inactive”.
In the case of `C[C@@H]1CCCCO[C@@H](CN(C)C(=O)Nc2cccc3ccccc23)[C@H](C)CN([C@H](C)CO)C(=O)c2cc(NS(=O)(=O)c3cccs3)ccc2O1`, the cytotoxicity call was “inactive”.
With `Cc1ccc(S(=O)(=O)N(C)C[C@@H]2OCCCC[C@H](C)Oc3ccc(NC(=O)Nc4ccc(F)cc4)cc3C(=O)N([C@@H](C)CO)C[C@@H]2C)cc1` the cytotoxicity call was “inactive”.
For `COc1ccc([Si](C)(C)[C@H]2[C@H](CCO)O[C@@]3(C(=O)N(Cc4ccc(N(C=O)c5ccccc5)cc4)c4ccccc43)[C@@H]2C)cc1`, the cytotoxicity call was “active”.
In the case of `CCCC(=O)Nc1ccc2c(c1)C(=O)N(C)C[C@@H](OC)[C@H](C)CN(Cc1cc(-c3ccccc3)on1)[C@H](C)CO2`, the cytotoxicity call was “inactive”.
With `O=C(NN=Cc1ccc([N+](=O)[O-])o1)c1ccc(O)cc1` the cytotoxicity call was “active”.
In the case of `C[C@H](CO)N1C[C@H](C)[C@H](CN(C)S(=O)(=O)c2ccccc2)Oc2c(NC(=O)c3cnccn3)cccc2C1=O`, the cytotoxicity call was “inactive”.
With `C[C@@H]1CCCCO[C@H](CN(C)S(=O)(=O)c2ccc(F)cc2)[C@@H](C)CN([C@@H](C)CO)C(=O)c2cc(NS(=O)(=O)c3ccc(Cl)cc3)ccc2O1` the cytotoxicity call was “inactive”.
With `C[C@@H]1CN([C@H](C)CO)S(=O)(=O)c2ccc(C3=CCCC3)cc2O[C@H]1CN(C)C(=O)C1CCOCC1` the cytotoxicity call was “inactive”.
With `C[C@H]1CCCCO[C@H](CN(C)Cc2ccccc2)[C@@H](C)CN([C@@H](C)CO)C(=O)c2cc(NC(=O)Nc3ccc(F)cc3)ccc2O1` the cytotoxicity call was “active”.
With `CO[C@H]1O[C@H](CO)[C@@H](OC(=O)Nc2ccccc2-c2ccccc2)[C@H](OC(=O)Nc2ccc3c(c2)OCO3)[C@@H]1OC(=O)Nc1ccc2c(c1)OCO2` the cytotoxicity call was “inactive”.
In the case of `C[C@H](CO)N1C[C@H](C)[C@@H](CN(C)S(=O)(=O)c2cn(C)cn2)Oc2ccc(NC(=O)Cc3cn(C)c4ccccc34)cc2C1=O`, the cytotoxicity call was “inactive”.
`C[C@@H]1CN([C@@H](C)CO)C(=O)c2cccc(NC(=O)Nc3ccc(C(F)(F)F)cc3)c2O[C@@H]1CN(C)Cc1ccc(Cl)c(Cl)c1` was tested, and the cytotoxicity call was “active”.
For `C[C@@H]1CCCCO[C@H](CN(C)S(=O)(=O)c2cn(C)cn2)[C@@H](C)CN([C@@H](C)CO)C(=O)c2cc(NC(=O)c3ccncc3)ccc2O1`, the cytotoxicity call was “inactive”.
With `CC(C)c1cn(CC[C@H]2CC[C@H](N)[C@@H](CO)O2)nn1` the cytotoxicity call was “inactive”.
For `C[C@@H]1CN([C@@H](C)CO)C(=O)CCCn2nncc2CO[C@H]1CN(C)C(=O)C1CC1`, the cytotoxicity call was “inactive”.
In the case of `COc1ccc(C(=O)Nc2ccc(CN3C(=O)[C@@]4(O[C@@H](CC(=O)N(CCO)Cc5ccccc5)[C@H]([Si](C)(C)c5ccc(OC)cc5)[C@H]4C)c4ccccc43)cc2)cc1`, the cytotoxicity call was “inactive”.
In the case of `C[C@@H]1CCCCO[C@@H](CN(C)Cc2ccc(Cl)c(Cl)c2)[C@@H](C)CN([C@H](C)CO)C(=O)c2cc(NC(=O)NC3CCCCC3)ccc2O1`, the cytotoxicity call was “inactive”.
For `N[C@H]1CCCC[C@@H]1N1C(=O)CSC1=O`, the cytotoxicity call was “inactive”.
For `C[C@H]1CN([C@@H](C)CO)C(=O)c2cc(NC(=O)C3CC3)ccc2O[C@@H]1CN(C)C(=O)NC1CCCCC1`, the cytotoxicity call was “inactive”.
With `CCOc1cc2ncc(C#N)c(Nc3ccc(OCc4ccccn4)c(Cl)c3)c2cc1NC(=O)/C=C/CN(C)C` the cytotoxicity call was “active”.
`C[C@@H]1CN([C@@H](C)CO)C(=O)c2cccc(NC(=O)CCCCCC(=O)Nc3ccccc3N)c2O[C@H]1CN(C)C(=O)Nc1ccc(C(F)(F)F)cc1` was tested, and the cytotoxicity call was “inactive”.
In the case of `Cc1cc(C(=O)Nc2cccc3c2O[C@@H](CN(C)Cc2ccc(C(=O)O)cc2)[C@@H](C)CN([C@H](C)CO)C3=O)n(C)n1`, the cytotoxicity call was “inactive”.
For `C[C@H]1CN([C@@H](C)CO)C(=O)Cc2cc(NC(=O)Nc3cccc4ccccc34)ccc2O[C@H]1CN(C)C(=O)Nc1ccc2c(c1)OCO2`, the cytotoxicity call was “inactive”.
In the case of `C[C@@H]1CN([C@@H](C)CO)C(=O)c2cc(C#CC3(O)CCCC3)cnc2O[C@H]1CN(C)S(=O)(=O)c1ccc(F)cc1`, the cytotoxicity call was “inactive”.
`COc1ccc(NC(=O)N(C)C[C@@H]2OCCCC[C@@H](C)Oc3ccc(NS(=O)(=O)c4ccc(Cl)cc4)cc3C(=O)N([C@@H](C)CO)C[C@@H]2C)cc1` was tested, and the cytotoxicity call was “inactive”.
`Cc1ccc(S(=O)(=O)N2C[C@H](O)COC[C@H]3O[C@H](CC(=O)NCCCN(C)C)CC[C@@H]32)cc1` was tested, and the cytotoxicity call was “inactive”.
With `C[C@@H]1CN([C@H](C)CO)C(=O)c2cccc(NC(=O)Nc3ccc(C(F)(F)F)cc3)c2O[C@H]1CN(C)C(=O)NC1CCCCC1` the cytotoxicity call was “active”.
`Cc1noc(C)c1NC(=O)N(C)C[C@H]1Oc2ccc(NC(=O)C3CC3)cc2C(=O)N([C@H](C)CO)C[C@@H]1C` was tested, and the cytotoxicity call was “inactive”.
With `COc1ccc([C@@H]2CC=CC[C@H](C)Oc3ccccc3C(=O)N(C)[C@H](Cc3ccccc3)C(=O)N2)c(OC)c1` the cytotoxicity call was “inactive”.
`CCCNC(=O)c1cc2c(c(-c3cccc(-c4cccc(F)c4)c3)n1)[C@H](CCO)N([S@@](=O)C(C)(C)C)C2` was tested, and the cytotoxicity call was “inactive”.
With `COc1cccc(C(=O)Nc2ccc3c(c2)C(=O)N(C)[C@H]2CC[C@H](CC(=O)NCC4CC4)O[C@@H]2CO3)c1` the cytotoxicity call was “inactive”.
`C[C@@H]1CN([C@@H](C)CO)C(=O)Cc2cc(NC(=O)Nc3ccc(C(F)(F)F)cc3)ccc2O[C@@H]1CN(C)S(C)(=O)=O` was tested, and the cytotoxicity call was “inactive”.
For `Cc1noc(C)c1S(=O)(=O)Nc1ccc2c(c1)C(=O)N([C@H](C)CO)C[C@H](C)[C@@H](CN(C)C(=O)Nc1cccc3ccccc13)OCCCC[C@H](C)O2`, the cytotoxicity call was “active”.
With `CC(C)N1C[C@H](C)[C@@H](CN(C)Cc2ccccc2Cl)Oc2c(NC(=O)c3ccncc3)cccc2C1=O` the cytotoxicity call was “inactive”.
For `C[C@@H]1CN([C@@H](C)CO)C(=O)Cc2cc(NC(=O)C3CCCCC3)ccc2O[C@@H]1CN(C)Cc1ccc(-c2ccccc2)cc1`, the cytotoxicity call was “active”.
In the case of `C[C@H](CO)N1C[C@H](C)[C@H](CN(C)Cc2ccc(-c3ccccc3)cc2)Oc2ccc(NC(=O)Nc3cccc4ccccc34)cc2C1=O`, the cytotoxicity call was “active”.
`C[C@@H]1CN([C@@H](C)CO)C(=O)c2cc(NC(=O)Cc3ccccc3)ccc2O[C@@H](C)CCCCO[C@@H]1CN(C)C(=O)NC1CCCCC1` was tested, and the cytotoxicity call was “inactive”.
In the case of `COc1ccc(S(=O)(=O)Nc2ccc3c(c2)CC(=O)N([C@H](C)CO)C[C@H](C)[C@@H](CN(C)Cc2ccc(Cl)c(Cl)c2)O3)cc1`, the cytotoxicity call was “inactive”.
With `O=C1O[C@H](c2ccccc2)[C@H](c2ccccc2)N2[C@H]1[C@@H](C(=O)NC[C@@H](O)c1ccccc1)[C@]1(C(=O)Nc3ccc(C#CC4=CCCCC4)cc31)[C@H]2c1ccccc1OCCO` the cytotoxicity call was “active”.
`C[C@@H]1CN([C@@H](C)CO)S(=O)(=O)c2ccc(C#CCN(C)C)cc2O[C@H]1CN(C)Cc1ccccn1` was tested, and the cytotoxicity call was “inactive”.
For `C[C@@H]1CCCCO[C@H](CN(C)C(=O)Nc2ccc(F)cc2)[C@@H](C)CN([C@H](C)CO)C(=O)c2cc(NC(=O)C3CCCCC3)ccc2O1`, the cytotoxicity call was “inactive”.
In the case of `C[C@@H]1CCCCO[C@@H](CN(C)Cc2ccc(C(F)(F)F)cc2)[C@@H](C)CN([C@@H](C)CO)C(=O)c2cc(NS(=O)(=O)c3ccc(Cl)cc3)ccc2O1`, the cytotoxicity call was “inactive”.
In the case of `C[C@H](CO)N1C[C@H](C)[C@@H](CN(C)S(=O)(=O)c2ccccc2F)Oc2ncc(C#Cc3ccccc3)cc2C1=O`, the cytotoxicity call was “inactive”.
In the case of `C[C@@H]1CCCCO[C@H](CN(C)CC2CCCCC2)[C@H](C)CN([C@H](C)CO)C(=O)c2cc(NC(=O)Nc3ccc4c(c3)OCO4)ccc2O1`, the cytotoxicity call was “inactive”.
With `Cc1ccc(S(=O)(=O)Nc2ccc3c(c2)C(=O)N([C@@H](C)CO)C[C@H](C)[C@H](CN(C)C(=O)Nc2ccc(F)cc2)OCCCC[C@@H](C)O3)cc1` the cytotoxicity call was “inactive”.
In the case of `CCn1cc(C(=O)O)c(=O)c2ccc(C)nc21`, the cytotoxicity call was “inactive”.
For `C[C@@H]1CN([C@@H](C)CO)C(=O)c2cccc(NC(=O)c3nc4ccccc4s3)c2O[C@H]1CN(C)C(=O)Nc1cccc2ccccc12`, the cytotoxicity call was “active”.
In the case of `COc1ccc(NC(=O)N(C)C[C@@H]2OCCCC[C@H](C)Oc3ccc(NS(=O)(=O)c4ccccc4)cc3C(=O)N([C@@H](C)CO)C[C@@H]2C)cc1`, the cytotoxicity call was “inactive”.
`O=C(ON1C(=O)CCC1=O)c1ccccc1` was tested, and the cytotoxicity call was “inactive”.
With `C[C@@H]1CN([C@@H](C)CO)C(=O)c2ccccc2-c2ccccc2CO[C@@H]1CN(C)C(=O)Nc1ccc(-c2ccccc2)cc1` the cytotoxicity call was “inactive”.
In the case of `C[C@@H]1CN([C@@H](C)CO)C(=O)Cc2cc(NS(=O)(=O)c3cn(C)cn3)ccc2O[C@H]1CN(C)S(=O)(=O)c1ccc(Cl)cc1`, the cytotoxicity call was “inactive”.
For `COCC(=O)N(C)C[C@@H]1Oc2cc(-c3ccc(C#N)cc3)ccc2S(=O)(=O)N([C@@H](C)CO)C[C@H]1C`, the cytotoxicity call was “inactive”.
With `CCN(CC)CCN(Cc1ccc(-c2ccc(C(F)(F)F)cc2)cc1)C(=O)Cn1c(SCc2ccc(F)cc2)nc(=O)c2c1CCC2` the cytotoxicity call was “active”.

Reference: the antibiotic and cytotoxicity screens of Wong et al. (2023)
